KCNH2 3.1 inh: qHTS for Inhibitors of KCHN2 3.1: Mutant qHTS. activity change, % (tested at about 1.8 µM). U2OS KCNH2 3.1, thallium flux FluxOr; stronger effect = lower value. 0.95% of 340,000 active. AID 720553, 2013;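 active = maximum activity change below -70%; inconclusive = maximum activity change from -70% to -50%; inactive = maximum activity change above -50%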;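 also: thallium influx rate constant from kinetic fluorescence after stimulation buffer; % is scaled to controls: 0 for no effect and ±100 for the full control effect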
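Thallium flux via FluxOr fluorescence (Red40 quencher, 45 min loading) in U2OS cells virally expressing the KCNH2 3.1 isoform (1.77 x 10^8 /mL virus, overnight at 37 C). Rate constants from 2-min kinetic reads post-stimulation, normalised to positive and negative controls.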
KB-V1 MDR tox: qHTS assay for MDR1-selective chemotherapeutics: Primary screen using the drug-selected MDR subline cells KB-V1. KB-V1 MDR cells viability, CellTiter-Glo, 72 h. Potency, µM (highest dose often 46.1 µM), hits mostly cytotoxic. 3.4% of 400,000 active. AID 1347076, 2019; also: potency is read from the fitted curve at half-maximal effect; % is scaled to controls: 0 for no effect and ±100 for the full control effect; nearly all actives have a fitted effect of over 60% in size
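Cells of the MDR subline KB-V1 are plated, dosed with compound at multiple concentrations, and incubated 72 h at 37 degrees C; CellTiter-Glo is then added and luminescence read after 10 min.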
hERG WT inh: qHTS for Inhibitors of KCHN2 3.1: Wildtype qHTS; Voltage-gated inwardly rectifying potassium channel KCNH2 (Homo sapiens), Q12809; U2OS, BacMam KCNH2, thallium flux FluxOr; stronger effect = lower value; activity change, % at 1.84 µM; 0.37% of 340,000 active; AID 720551, 2013;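 active = maximum activity change below -70%; inconclusive = maximum activity change between -70% and -50%; inactive = maximum activity change above -50%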; also: % is scaled to controls: 0 for no effect and ±100 for the full control effect
Target sequence (Q12809 whole entry, looked up): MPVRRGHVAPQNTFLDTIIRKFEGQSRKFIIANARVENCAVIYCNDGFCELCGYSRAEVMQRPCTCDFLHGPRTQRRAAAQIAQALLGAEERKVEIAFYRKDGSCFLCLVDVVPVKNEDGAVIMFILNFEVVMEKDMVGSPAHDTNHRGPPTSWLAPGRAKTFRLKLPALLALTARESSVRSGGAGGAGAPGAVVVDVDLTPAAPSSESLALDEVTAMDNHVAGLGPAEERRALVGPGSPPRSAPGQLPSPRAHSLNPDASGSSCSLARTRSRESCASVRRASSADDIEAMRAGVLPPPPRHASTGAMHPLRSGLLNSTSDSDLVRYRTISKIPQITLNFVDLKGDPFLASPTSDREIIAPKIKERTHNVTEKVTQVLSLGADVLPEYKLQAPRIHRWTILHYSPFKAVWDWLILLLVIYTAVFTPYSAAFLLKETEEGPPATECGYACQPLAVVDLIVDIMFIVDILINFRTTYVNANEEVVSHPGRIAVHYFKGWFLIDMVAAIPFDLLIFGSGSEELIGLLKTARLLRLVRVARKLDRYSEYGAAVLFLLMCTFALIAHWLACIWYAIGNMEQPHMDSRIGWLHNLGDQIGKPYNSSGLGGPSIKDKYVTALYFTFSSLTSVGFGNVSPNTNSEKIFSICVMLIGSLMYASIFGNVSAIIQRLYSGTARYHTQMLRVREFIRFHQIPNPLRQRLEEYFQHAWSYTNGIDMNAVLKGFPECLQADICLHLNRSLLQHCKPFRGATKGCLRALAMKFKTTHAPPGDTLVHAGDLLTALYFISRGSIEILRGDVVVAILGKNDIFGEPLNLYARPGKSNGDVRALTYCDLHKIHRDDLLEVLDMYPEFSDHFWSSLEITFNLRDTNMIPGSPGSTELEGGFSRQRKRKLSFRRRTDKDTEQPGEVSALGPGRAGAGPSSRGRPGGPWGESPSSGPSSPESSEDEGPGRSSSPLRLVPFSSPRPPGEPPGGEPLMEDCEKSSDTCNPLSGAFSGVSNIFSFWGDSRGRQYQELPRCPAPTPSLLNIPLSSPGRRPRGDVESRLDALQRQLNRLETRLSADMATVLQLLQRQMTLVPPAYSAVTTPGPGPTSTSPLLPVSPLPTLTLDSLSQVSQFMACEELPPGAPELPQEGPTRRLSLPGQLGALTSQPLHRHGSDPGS
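U2OS cells were transduced with wild-type KCNH2 virus (2.03 x 10^8 / mL) for 4 h at room temperature, then cultured overnight at 37 C. Thallium flux was read with FluxOr dye. Rate constants were normalized to DMSO controls.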
MCF10A rereplic: A quantitative high throughput screen for small molecules that induce DNA re-replication in MCF 10a normal breast cells; MCF 10A DNA re-replication, Hoechst nuclear intensity, 48 h; Potency, µM (top dose mostly 46.1 µM), inactives show at the top dose activity, positive = re-replication, most hits filed as activators; 2.9% of 350,000 active; also: potency is read from the fitted curve at half-maximal effect; % of control where 0% means no effect; nearly all actives have a fitted effect of over 50% in size
SW480 rerep: A quantitative high throughput screen for small molecules that induce DNA re-replication in SW480 colon adenocarcinoma cells; SW480 DNA re-replication, Hoechst DNA content imaging, 48 h; Potency, µM (series often up to 46.1 µM), without a hit: at the highest dose re-replication activation, hits mostly activators; 1.8% of 340,000 active; AID 624297, 2012; also: potency is read from the fitted curve at half-maximal effect; % of control where 0% means no effect; nearly all actives have a fitted effect of over 55% in size
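Image-based DNA-content assay: after two days of treatment, nuclei were labelled with the DNA dye Hoechst and imaged, and hits were compounds raising the count of nuclei showing high fluorescence intensity.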
KB-3-1 cytotox: qHTS assay for MDR1-selective chemotherapeutics: Primary screen using the parental adenocarcinoma cell KB-3-1 | KB-3-1 viability, CellTiter-Glo ATP luminescence, 72 h | Potency, µM (highest dose often 46.1 µM), hits mostly cytotoxic | 1.4% of 400,000 active; also: potency is read from the fitted curve at half-maximal effect; % is scaled to controls: 0 for no effect and ±100 for the full control effect; nearly all actives have a fitted effect of over 60% in size
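KB-3-1 cells, DMEM (no phenol red) + 10% FBS; compound by pin transfer, 72 h, 37 °C. Readout: CellTiter-Glo luminescence after 10 min. Data normalized, curve-fitted.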
* = called active by the depositor; [ ] = another dose, or the depositor's remark. Sampled rows, rich in hits. Any-hit rate of the full collection: about 7.6%. Unless noted, calls follow the shape of the dose curve; as a rule, active = well fitted curve in the direction sought with a large enough effect; inconclusive = small, poorly fitted or top-dose-only effect, or another doubt; inactive = no such curve, though single readings can be large; an effect the other way counts as inactive or inconclusive.

Results for Cc1ccc2onc(CC(=O)N3CCN(c4ccc(F)cc4)CC3)c2c1 ?
KB-V1 MDR tox: inconclusive; KB-3-1 cytotox: inactive

How did COc1ccc(CNC(=O)CN2C(=O)c3cccnc3Oc3ccc(C)cc32)cc1 do in these assays?
KB-V1 MDR tox: inactive; KB-3-1 cytotox: inactive

How did O=C(O)c1ccc(COc2ccccc2Cl)cc1 do in these assays?
KCNH2 3.1 inh: -4; KB-V1 MDR tox: inactive; hERG WT inh: -5; MCF10A rereplic: 21%; SW480 rerep: 2%; KB-3-1 cytotox: inactive

Results for CCc1ccc2nc3n[nH]c(N)c3cc2c1 ?
KCNH2 3.1 inh: -4; KB-V1 MDR tox: 12µM*; hERG WT inh: 2; MCF10A rereplic: 1%; SW480 rerep: 1%; KB-3-1 cytotox: inconclusive

What do the screens show for `Cc1cc(C(=O)Cn2nnc3ccccc3c2=O)c(C)n1-c1ccccc1F`?
KCNH2 3.1 inh: -30; KB-V1 MDR tox: inconclusive; hERG WT inh: 15; MCF10A rereplic: inconclusive; SW480 rerep: 13%; KB-3-1 cytotox: 5.2µM*

How did O=C(COC(=O)c1cc(S(=O)(=O)N2CCOCC2)ccc1F)c1ccccc1 do in these assays?
KCNH2 3.1 inh: 10; KB-V1 MDR tox: inactive; hERG WT inh: 0; MCF10A rereplic: inconclusive; SW480 rerep: -3%; KB-3-1 cytotox: inactive

What do the screens show for `O=C(COc1ccc(Cl)cc1)NCCCNC(=O)c1ccncc1`?
KCNH2 3.1 inh: -6; KB-V1 MDR tox: inactive; hERG WT inh: 6; MCF10A rereplic: -2%; SW480 rerep: -6%; KB-3-1 cytotox: inactive

How did Cc1nc2sc(C(N)=O)c(N)c2c2c1CCCC2 do in these assays?
KCNH2 3.1 inh: 2; KB-V1 MDR tox: 21µM*; hERG WT inh: 2; MCF10A rereplic: inconclusive; SW480 rerep: inconclusive; KB-3-1 cytotox: inactive

What do the screens show for `Cn1c(SCC(=O)N/N=C/C=C/c2ccco2)nc2ccccc21`?
KCNH2 3.1 inh: 0; KB-V1 MDR tox: inactive; hERG WT inh: -4; MCF10A rereplic: inconclusive; SW480 rerep: 17%; KB-3-1 cytotox: inactive

How did O=C(c1cn(-c2ccccc2)nc1-c1ccccc1)N1CCN(c2ccccn2)CC1 do in these assays?
KCNH2 3.1 inh: -14; KB-V1 MDR tox: 21µM*; MCF10A rereplic: inconclusive; SW480 rerep: inconclusive; KB-3-1 cytotox: inconclusive

Results for COc1cc2c(cc1OC)C(C)N(C(=O)c1cc(C)on1)CC2 (stereo not given) ?
KCNH2 3.1 inh: 10; KB-V1 MDR tox: 4.6µM*; hERG WT inh: -5; MCF10A rereplic: 1.3µM*; SW480 rerep: 0.73µM*; KB-3-1 cytotox: inconclusive

What do the screens show for `CCCc1cnc(NCCNCC(O)COc2ccc(Cl)c(Cl)c2)nc1` (stereo not given)?
KCNH2 3.1 inh: -98*; KB-V1 MDR tox: inconclusive; hERG WT inh: 22; MCF10A rereplic: inconclusive; SW480 rerep: inconclusive; KB-3-1 cytotox: inactive

What do the screens show for `O=Cc1ccc(I)cc1`?
KB-V1 MDR tox: inactive; KB-3-1 cytotox: inactive

What do the screens show for `CCN1CCN(CCCNC(=O)c2ccc3c(c2)N(Cc2ccc(C)cc2)CCS3)CC1`?
KCNH2 3.1 inh: -17; KB-V1 MDR tox: inactive; hERG WT inh: 11; MCF10A rereplic: 15%; SW480 rerep: 15µM*; KB-3-1 cytotox: inconclusive

What do the screens show for `O=C1OCCN1C(=O)[C@H]1[C@H](c2ccc(Cl)cc2)C(c2ccccc2)=NN1c1ccc(Br)cc1`?
KCNH2 3.1 inh: -8; KB-V1 MDR tox: inactive; hERG WT inh: -4; MCF10A rereplic: inconclusive; SW480 rerep: 23µM*; KB-3-1 cytotox: inactive

How did O=C(Oc1ccccc1/C=C\C(=O)c1cc2ccccc2o1)c1cccc(F)c1 do in these assays?
KCNH2 3.1 inh: -6; KB-V1 MDR tox: inconclusive; hERG WT inh: 0; MCF10A rereplic: 18µM*; SW480 rerep: inconclusive; KB-3-1 cytotox: inactive

What do the screens show for `Cc1cccn2c(=O)c3cc(C(=O)NCc4ccco4)c(=N)n(C4CCCC4)c3nc12`?
KCNH2 3.1 inh: -15; KB-V1 MDR tox: inactive; hERG WT inh: 1; MCF10A rereplic: 2.1µM*; SW480 rerep: 1.8µM*; KB-3-1 cytotox: inactive

How did O=S(=O)(NC(=S)c1ccccc1)c1ccccc1 do in these assays?
KCNH2 3.1 inh: -5; KB-V1 MDR tox: inactive; hERG WT inh: -2; MCF10A rereplic: 1%; SW480 rerep: -8%; KB-3-1 cytotox: inconclusive

What do the screens show for `CCCCCCCCCC(=O)NNC(=O)c1c(O)c2ccccc2n(CC)c1=O`?
KCNH2 3.1 inh: 5; KB-V1 MDR tox: inconclusive; hERG WT inh: -17; MCF10A rereplic: 6%; SW480 rerep: -2%; KB-3-1 cytotox: inconclusive

Results for Cn1nc(-c2ccccc2)c(C(=O)Nc2ccc(Cl)cc2)c1Cl ?
KCNH2 3.1 inh: -4; KB-V1 MDR tox: inactive; hERG WT inh: -11; MCF10A rereplic: 2%; SW480 rerep: -1%; KB-3-1 cytotox: inactive

What do the screens show for `Cc1nc(NS(=O)(=O)c2ccccc2)sc1C(C)(C)C`?
KCNH2 3.1 inh: -1; KB-V1 MDR tox: 18µM*; hERG WT inh: -4; MCF10A rereplic: -1%; SW480 rerep: -138%; KB-3-1 cytotox: inactive

How did CSc1ccc(CN2CCC(Cc3ccccc3)CC2)cc1 do in these assays?
KCNH2 3.1 inh: inconclusive; KB-V1 MDR tox: inactive; hERG WT inh: -2; MCF10A rereplic: 23%; SW480 rerep: 2%; KB-3-1 cytotox: inconclusive

How did COc1ccc(NC(=O)CC2C(=O)N(c3ccc(C)cc3)C(=O)N2C2CCCCC2)cc1 (stereo not given) do in these assays?
KB-V1 MDR tox: inactive; KB-3-1 cytotox: inactive

How did Cc1ccc(OCC(=O)Nc2cccc(S(=O)(=O)NC3=NCCCCC3)c2)cc1C do in these assays?
KCNH2 3.1 inh: 6; KB-V1 MDR tox: inactive; hERG WT inh: -1; MCF10A rereplic: 10%; SW480 rerep: -8%; KB-3-1 cytotox: inactive

Results for CCN(CC)S(=O)(=O)c1ccc2c(c1)N(CC(=O)NCCc1ccc(OC)c(OC)c1)C(=O)CO2 ?
KB-V1 MDR tox: inactive; KB-3-1 cytotox: inactive

From PubChem BioAssay
